Our source for the sensor-assay potency score (higher = more potent) values is the OligoGym collection.
Also: reference of the scale not given here.

The target in the first assay is C18orf56. The assay can be described thus: pooled miR-30 sensor sort-seq; sequence = guide strand. The conditions noted are these: shRNA.
On to TAGAATTATCTCTTCATCTGGG, for which the sensor-assay potency score (higher = more potent) was found to be 0.794.
With TATCTCTTCATCTGGGACCTGG, the sensor-assay potency score (higher = more potent) is -0.00491.
Take TCTAATGCATCCTATATCCAGT: the sensor-assay potency score (higher = more potent) is -0.446.
With TTAGTCCTAACCTCAATCCTGC, the sensor-assay potency score (higher = more potent) was -0.842.
For the sequence ACACACAGCAGCGACAGCCGGG, the sensor-assay potency score (higher = more potent) was -1.
In turn, TTAGTATTTTGATCATTGCTGC gave a sensor-assay potency score (higher = more potent) of -0.0513.
Consider TTTAGTCCTAACCTCAATCCTG, for which the sensor-assay potency score (higher = more potent) is -0.687.
Turning to TCGGTATTCGGCATGCAGGCGC, the sensor-assay potency score (higher = more potent) is -0.876.
The same measure, in the same setting: next, ATGCAGGCGCGCTACAGCCTGA: -1.57; TATTTTGATCATTGCTGCCTTT: -0.437; TTAGGGACGTGACTGGCGCGGG: -1.11.
As to TAGTCCTAACCTCAATCCTGCC, the sensor-assay potency score (higher = more potent) is -1.52.

The target of a further assay is C19orf26. Described as above. The conditions noted are these: shRNA.
Take TCGCCTGAGTCACACTCGTGGA: the sensor-assay potency score (higher = more potent) was -1.57.
Sequence TTGTCCTGCGTCTTGCGGCTCT had a sensor-assay potency score (higher = more potent) of -0.61.
For TTCTTGACCTTGAAATAGGGGC, the sensor-assay potency score (higher = more potent) was -0.421.
